Data published in PubChem BioAssay (NCATS).
Results filed as inconclusive are left out. Entries that show only a call come without a potency. Active and inactive are the calls of the source. The call rests on the fitted dose curve; in most records, active means well fitted curve in the direction sought with a large enough effect; inconclusive means small, poorly fitted or top-dose-only effect, or another doubt; inactive means no such curve, though single readings can be large; an effect the other way counts as inactive or inconclusive.

Legend:
[1] = Quantitative High-Throughput drug screen in 47 multiple myeloma cell lines against the NCATS MIPE library collection: JIM3_ECACC cell viability assay (AID 1918963; further: nearly all actives have a fitted effect of over 35% in size; further: potency means the concentration at half of the fitted maximal effect)
Outline: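 We plated 500 myeloma cells per well, pinned in MIPE 4.0 compounds, and incubated for 48 hours at 37C. ATP was then quantified with CellTiter-Glo, with DMSO and media-only wells defining 100% and 0%.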

[2] = Quantitative High-Throughput drug screen in 47 multiple myeloma cell lines against the NCATS MIPE library collection: JIM1_ECACC cell viability assay (AID 1918964)
Outline: (§1)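 qHTS of the MIPE 4.0 collection: 500 myeloma cells/well, 48 h drug exposure at 37C in 5% CO2, then CellTiter-Glo for 5 min at room temperature before luminescence reading.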

[3] = Quantitative High-Throughput drug screen in 47 multiple myeloma cell lines against the NCATS MIPE library collection: H1112_PLB cell viability assay (AID 1918967; further: nearly all actives have a fitted effect of over 30% in size; further: potency means the concentration at half of the fitted maximal effect)
Outline: as §1

[4] = Quantitative High-Throughput drug screen in 47 multiple myeloma cell lines against the NCATS MIPE library collection: KMS27_JCRB cell viability assay (AID 1918970); settings: KMS27 myeloma cells, CellTiter-Glo ATP viability, 48 h; viability (% of DMSO): at 45.8 µM (top of the series); further: nearly all actives have a fitted effect of over 30% in size; further: potency means the concentration at half of the fitted maximal effect
Outline: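 Myeloma cells (500 per well) were exposed to MIPE 4.0 compounds for 48 h at 37 °C, 5% CO2; viability was read as ATP luminescence with CellTiter-Glo, normalized to DMSO-only (100%) and media-only (0%) wells.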

[5] = Quantitative High-Throughput drug screen in 47 multiple myeloma cell lines against the NCATS MIPE library collection: KMS12PE_JCRB cell viability assay (AID 1918972); further: nearly all actives have a fitted effect of over 30% in size; further: potency means the concentration at half of the fitted maximal effect
Outline: (§2)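 Viability readout: CellTiter-Glo luminescence following 5 min room-temperature incubation with reagent. Prior exposure: 48 h, 37C, humidified 5% CO2, 500 cells per well.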

[6] = Quantitative High-Throughput drug screen in 47 multiple myeloma cell lines against the NCATS MIPE library collection: KMS21BM_JCRB cell viability assay (AID 1918974); settings: ATP luminescence, 48 h; viability: at 45.8 µM (top of the series); further: potency means the concentration at half of the fitted maximal effect
Outline: as §1

[7] = Quantitative High-Throughput drug screen in 47 multiple myeloma cell lines against the NCATS MIPE library collection: KMS26_JCRB cell viability assay (AID 1918975); further: nearly all actives have a fitted effect of over 45% in size; further: potency means the concentration at half of the fitted maximal effect
Outline: (§3)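 CellTiter-Glo luminescence (ATP) after 48 h compound exposure, 37C/5% CO2; 500 cells/well; MIPE 4.0 approved/investigational drugs pinned in; DMSO = 100%, media only = 0% viability.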

[8] = Quantitative High-Throughput drug screen in 47 multiple myeloma cell lines against the NCATS MIPE library collection: MOLP8_DSMZ cell viability assay (AID 1918977); further: nearly all actives have a fitted effect of over 45% in size
Outline: (§4)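 Cells were exposed to library compounds for 48 hours, after which ATP was measured by CellTiter-Glo. Signal was taken as median relative luminescence units.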

[9] = Quantitative High-Throughput drug screen in 47 multiple myeloma cell lines against the NCATS MIPE library collection: NCIH929_DSMZ cell viability assay (AID 1918978); further: nearly all actives have a fitted effect of over 35% in size; further: potency means the concentration at half of the fitted maximal effect
Outline: as §4

[10] = Quantitative High-Throughput drug screen in 47 multiple myeloma cell lines against the NCATS MIPE library collection: OCIMY1_PLB cell viability assay (AID 1918979); further: nearly all actives have a fitted effect of over 35% in size; further: potency means the concentration at half of the fitted maximal effect
Outline: as §4

[11] = Quantitative High-Throughput drug screen in 47 multiple myeloma cell lines against the NCATS MIPE library collection: MM1S_ATCC cell viability assay (AID 1918980); further: nearly all actives have a fitted effect of over 45% in size; further: potency means the concentration at half of the fitted maximal effect
Outline: as §4

[12] = Quantitative High-Throughput drug screen in 47 multiple myeloma cell lines against the NCATS MIPE library collection: LP1_DSMZ cell viability assay (AID 1918982); further: nearly all actives have a fitted effect of over 35% in size; further: potency means the concentration at half of the fitted maximal effect
Outline: as §4

[13] = Quantitative High-Throughput drug screen in 47 multiple myeloma cell lines against the NCATS MIPE library collection: INA6_PLB cell viability assay (AID 1918965; further: nearly all actives have a fitted effect of over 55% in size; further: potency means the concentration at half of the fitted maximal effect)
Outline: as §2

[14] = Quantitative High-Throughput drug screen in 47 multiple myeloma cell lines against the NCATS MIPE library collection: Karpas25_ECACC cell viability assay (AID 1918968; further: nearly all actives have a fitted effect of over 35% in size; further: potency means the concentration at half of the fitted maximal effect)
Outline: as §1

[15] = Quantitative High-Throughput drug screen in 47 multiple myeloma cell lines against the NCATS MIPE library collection: KMS12BM_JCRB cell viability assay (AID 1918971); further: nearly all actives have a fitted effect of over 35% in size; further: potency means the concentration at half of the fitted maximal effect
Outline: as §3

[16] = Quantitative High-Throughput drug screen in 47 multiple myeloma cell lines against the NCATS MIPE library collection: KMS20_JCRB cell viability assay (AID 1918973); further: nearly all actives have a fitted effect of over 45% in size; further: potency means the concentration at half of the fitted maximal effect
Outline: as §1

[17] = Quantitative High-Throughput drug screen in 47 multiple myeloma cell lines against the NCATS MIPE library collection: MMM1_PLB cell viability assay (AID 1918976); further: nearly all actives have a fitted effect of over 35% in size; further: potency means the concentration at half of the fitted maximal effect
Outline: as §4

[18] = Quantitative High-Throughput drug screen in 47 multiple myeloma cell lines against the NCATS MIPE library collection: MM1R_ATCC cell viability assay (AID 1918981); further: nearly all actives have a fitted effect of over 35% in size; further: potency means the concentration at half of the fitted maximal effect
Outline: as §4

[19] = Quantitative High-Throughput drug screen in 47 multiple myeloma cell lines against the NCATS MIPE library collection: JJN3_DSMZ cell viability assay (AID 1918966; further: nearly all actives have a fitted effect of over 50% in size; further: potency means the concentration at half of the fitted maximal effect)
Outline: as §1

Row | SMILES | Potency [1] | Potency [2] | Potency [3] | Potency [4] | Potency [5] | Potency [6] | Potency [7] | Potency [8] | Potency [9] | Potency [10] | Potency [11] | Potency [12] | Potency [13] | Potency [14] | Potency [15] | Potency [16] | Potency [17] | Potency [18] | Potency [19]
1 | CC[C@H]1OC(=O)[C@H](C)[C@@H](O[C@H]2C[C@@](C)(OC)[C@@H](O)[C@H](C)O2)[C@H](C)[C@@H](O[C@@H]2O[C@@H](C)C[C@H](N(C)C)[C@@H]2O)[C@](C)(O)C[C@@H](C)C(=O)[C@H](C)[C@@H](O)[C@]1(C)O | inactive | inactive | inactive | inactive | inactive | inactive | inactive | inactive | inactive | inactive | inactive | inactive | – | – | – | – | – | – | –
2 | C#C[C@]1(O)CC[C@@H]2[C@@H]3CCc4cc(O)ccc4[C@H]3CC[C@@]21C | 20.9 µM (active) | – | 18.7 µM (active) | 16.6 µM (active) | 16.6 µM (active) | – | 3.72 µM (active) | – | 3.72 µM (active) | – | 11.8 µM (active) | – | 9.35 µM (active) | 18.7 µM (active) | 20.9 µM (active) | 14.8 µM (active) | 14.8 µM (active) | 20.9 µM (active) | –
3 | O=C(O)c1ccc(Nc2ncc3c(n2)-c2ccc(Cl)cc2C(c2c(F)cccc2F)=NC3)cc1 | 4.69 µM (active) | – | 16.6 µM (active) | inactive | – | 0.743 µM (active) | – | – | 4.18 µM (active) | inactive | 18.7 µM (active) | – | 1.87 µM (active) | 14.8 µM (active) | 0.296 µM (active) | 14.8 µM (active) | inactive | – | 3.72 µM (active)
4 | C[N+](C)([O-])CCNc1ccc(NCC[N+](C)(C)[O-])c2c1C(=O)c1c(O)ccc(O)c1C2=O | inactive | – | inactive | inactive | inactive | inactive | – | – | inactive | inactive | 20.9 µM (active) | inactive | 16.6 µM (active) | inactive | 18.7 µM (active) | – | – | 18.7 µM (active) | –
5 | COc1ccc(C(C)=O)c(O)c1 | inactive | – | inactive | – | inactive | – | – | inactive | inactive | inactive | 4.69 µM (active) | inactive | inactive | – | – | inactive | – | – | inactive
6 | CCOc1cc2c(c(F)c1OCC)C(=N)N(CC(=O)c1cc(N3CCOCC3)c(OC)c(C(C)(C)C)c1)C2 | 9.35 µM (active) | – | 11.8 µM (active) | – | – | – | 18.7 µM (active) | – | 14.8 µM (active) | 20.9 µM (active) | 14.8 µM (active) | 16.6 µM (active) | 11.8 µM (active) | 9.35 µM (active) | 18.7 µM (active) | 9.35 µM (active) | 10.5 µM (active) | 20.9 µM (active) | 18.7 µM (active)
7 | NS(=O)(=O)OC[C@@H]1C[C@@H](n2ccc3c(N[C@H]4CCc5ccccc54)ncnc32)C[C@H]1O | 13.2 µM (active) | – | – | – | – | – | 2.64 µM (active) | – | 0.833 µM (active) | – | 2.64 µM (active) | 0.662 µM (active) | 0.118 µM (active) | 0.833 µM (active) | 6.62 µM (active) | – | – | – | 1.32 µM (active)
8 | Cn1cc(-c2ccc3ncc(Cc4ccc5ncccc5c4)n3n2)cn1 | 16.6 µM (active) | – | inactive | – | – | – | inactive | – | inactive | inactive | inactive | inactive | 13.2 µM (active) | inactive | – | – | – | inactive | –
9 | Nc1cccc2c1C(=O)N(C1CCC(=O)NC1=O)C2=O (centres undefined) | 0.0935 µM (active) | – | inactive | inactive | inactive | – | – | inactive | – | inactive | 0.526 µM (active) | inactive | 4.18 µM (active) | 8.33 µM (active) | – | – | – | 2.09 µM (active) | –
10 | Cn1cnc2c(F)c(Nc3ccc(Br)cc3F)c(C(=O)NOCCO)cc21 | 0.372 µM (active) | – | – | 0.0074 µM (active) | inactive | – | – | inactive | – | inactive | – | inactive | 0.0187 µM (active) | – | – | 0.0662 µM (active) | – | – | –
11 | CCCCCCCCCCCCc1ccc(S(=O)(=O)Nc2nncs2)cc1 | inactive | – | inactive | inactive | – | – | inactive | – | inactive | inactive | – | inactive | inactive | inactive | inactive | – | – | 18.7 µM (active) | –
12 | CC(C)N(CC[C@H](c1ccccc1)c1cc(CO)ccc1O)C(C)C | inactive | – | – | inactive | inactive | – | inactive | inactive | – | inactive | – | inactive | inactive | inactive | inactive | – | – | inactive | –
13 | CCN(C(=O)c1c(O)c2c(Cl)cccc2n(C)c1=O)c1ccccc1 | inactive | – | inactive | 16.6 µM (active) | – | – | – | – | inactive | inactive | – | inactive | – | inactive | inactive | – | – | – | –
